Data published in PubChem BioAssay AID602379 (National Center for Advancing Translational Sciences (NCATS), 2012).
Active and inactive are the calls of the source. Calls follow the shape of the dose curve; as a rule, active = well fitted curve in the direction sought with a large enough effect; inactive = no such curve, though single readings can be large or run the other way.

These molecules were tested against Pyruvate kinase PKLR (Homo sapiens) (UniProt P30613) (assay: qHTS for Activators of Human Muscle Isoform Pyruvate Kinase: Extended Characterization against Liver Pyruvate Kinase). Conditions: purified hPK-L, ATP via Kinase-Glo luminescence, 1 h; series mostly up to 57.3 µM.
Sequence of Pyruvate kinase PKLR (Homo sapiens) (P30613 whole entry, looked up, canonical isoform): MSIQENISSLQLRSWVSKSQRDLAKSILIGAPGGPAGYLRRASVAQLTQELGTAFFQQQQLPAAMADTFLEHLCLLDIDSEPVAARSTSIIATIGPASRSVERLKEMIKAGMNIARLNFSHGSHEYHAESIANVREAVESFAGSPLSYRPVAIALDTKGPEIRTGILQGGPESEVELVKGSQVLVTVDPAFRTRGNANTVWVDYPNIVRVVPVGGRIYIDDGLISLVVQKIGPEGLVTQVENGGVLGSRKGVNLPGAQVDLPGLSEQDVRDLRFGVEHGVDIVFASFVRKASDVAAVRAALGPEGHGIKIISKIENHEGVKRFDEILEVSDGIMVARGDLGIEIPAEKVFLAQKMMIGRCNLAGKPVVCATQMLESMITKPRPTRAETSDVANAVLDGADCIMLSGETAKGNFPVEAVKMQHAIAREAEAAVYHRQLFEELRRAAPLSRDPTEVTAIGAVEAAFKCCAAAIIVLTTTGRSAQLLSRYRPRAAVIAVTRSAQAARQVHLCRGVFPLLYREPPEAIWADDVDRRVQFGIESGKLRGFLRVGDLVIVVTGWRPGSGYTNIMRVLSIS
Experimental: Human pyruvate kinase liver (hPK-L) enzyme was supplied as a highly purified (>95% pure) preparation from Harvard Medical School and assayed for its ability to generate ATP from ADP using phosphoenolpyruvate (PEP) as a substrate. ATP generation was detected in a coupled reaction by luciferase-mediated luminescence, an ATP-dependent process. Pyruvate kinase substrates, PEP and ADP, were present in the assay at Km and approximately 10-fold below Km respectively. The enzyme was assayed at an intermediate level of activity to screen for both inhibitors and activators. NIH Chemical Genomics Center [NCGC] NIH Molecular Libraries Probe Centers Network [MLPCN] MLPCN Grant: MH085679 Assay Submitter (PI): Matthew G. Vander Heiden, Harvard Medical School
Three uL of substrate mix (at r.t.) in assay buffer (50 mM Imidazole pH7.2, 50 mM KCl, 7 mM MgCl2, 0.01% Tween 20, 0.05% BSA) was dispensed into white solid bottom 1,536 well microtiter plates so that the final concentrations of substrates in the assay were 0.1 mM ADP and 0.5 mM PEP. 23 nL of compound were delivered by a pin tool and 1 uL of enzyme mix (final concentration of 0.1 nM) in assay buffer (4 degree Celsius) was added. Plates were incubated at room temperature for 1 hour. Two uL of detection mix (Kinase-Glo, Promega; at 4 degree Celsius protected from light) was added and luminescence read by a ViewLux (Perkin Elmer) at 1 second exposure/plate. Data were normalized to the uninhibited (row 31). Additionally, a no enzyme and 5-fold enzyme control was dispensed in row 32, split equally between the two conditions.

Row | Compound | outcome
1 | COc1cccc(Cn2ncc3c4sc(S(C)=O)cc4n(C)c3c2=O)c1 (stereo not given) | inactive
2 | Cc1cc2c(s1)c1cnn(Cc3c(Cl)ccc(C)c3F)c(=O)c1n2C | inactive
3 | Cc1cc2c(s1)c1cnn(Cc3ccc(F)cc3F)c(=O)c1n2C | inactive
4 | Cc1cc2c(s1)c1cnn(Cc3cc(F)ccc3F)c(=O)c1n2C | inactive
5 | Cc1cc2c(s1)c1cnn(Cc3cc(F)c(F)cc3F)c(=O)c1n2C | inactive
